Data from PubChem BioAssay AID720597 (Broad Institute, 2013).
Measured potencies and affinities stand elsewhere. The source made the active and inactive calls.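 Rule for the calls: active = fitted half-maximal dose no more than twice the top valid tested dose, for compounds that lower signal; inconclusive = fit invalid, or curve flat with activity between -70 and -30; inactive = potency past limit, curve flat within ±30, or signal increasing.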

The compounds below were run against NAD-dependent protein deacylase sirtuin-5, mitochondrial (Homo sapiens) (UniProt Q9NXA8) (assay: SIRT5 deacylase inhibitors, dose response, biochemical, fluorescence imaging, cherry-pick, set 6 (AID 720597;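 note: lower AMC signal can also come from blocking the trypsin step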)). Settings: Purified SirT5, succinyl-peptide-AMC/trypsin fluorescence; series mostly up to 15 µM.
NAD-dependent protein deacylase sirtuin-5, mitochondrial (Homo sapiens), sequence (Q9NXA8 whole entry, looked up): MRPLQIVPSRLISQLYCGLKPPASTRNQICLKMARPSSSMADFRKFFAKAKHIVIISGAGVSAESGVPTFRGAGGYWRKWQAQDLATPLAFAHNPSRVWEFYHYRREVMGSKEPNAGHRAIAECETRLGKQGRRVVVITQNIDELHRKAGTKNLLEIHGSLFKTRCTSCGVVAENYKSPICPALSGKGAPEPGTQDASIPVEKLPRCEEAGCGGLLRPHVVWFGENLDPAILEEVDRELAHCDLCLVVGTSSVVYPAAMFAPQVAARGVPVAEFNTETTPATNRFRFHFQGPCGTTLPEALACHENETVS

outcome, inactive:
C[C@H]1CN([C@@H](C)CO)C(=O)c2cc(C#CC3CCCCC3)cnc2O[C@@H]1CN(C)S(=O)(=O)c1cccc(F)c1, COc1ccccc1-c1ccc2c(c1)O[C@@H](CN(C)Cc1ccc3c(c1)OCO3)[C@H](C)CN([C@@H](C)CO)S2(=O)=O, C[C@@H]1CN([C@H](C)CO)S(=O)(=O)c2ccc(-c3cccc(F)c3)cc2O[C@@H]1CN(C)S(=O)(=O)c1ccc(F)cc1, C[C@H](CO)N1C[C@H](C)[C@H](CN(C)Cc2cccc(C(F)(F)F)c2)OCc2ccccc2-c2ccccc2C1=O, CO[C@H]1CN(C)C(=O)c2cc(NC(C)=O)ccc2OC[C@H](C)N(S(=O)(=O)c2cn(C)cn2)C[C@H]1C, COc1ccc(NC(=O)N(C)C[C@@H]2Oc3ccc(NS(=O)(=O)c4ccc(F)cc4)cc3C(=O)N([C@H](C)CO)C[C@H]2C)cc1, C[C@@H]1CCCCO[C@@H](CN(C)C(=O)Cc2ccccc2)[C@@H](C)CN([C@@H](C)CO)C(=O)c2cc(NC(=O)Nc3ccc(F)cc3)ccc2O1, C[C@H]1CN([C@@H](C)CO)C(=O)c2c(c3ccccc3n2C)-c2ccccc2CO[C@H]1CN(C)Cc1cccc2c1OCCCO2, Cc1ccc(-c2ccc3c(c2)O[C@@H](CN(C)Cc2ccccn2)[C@H](C)CN([C@@H](C)CO)S3(=O)=O)cc1, CCCc1c(C)nc2ccc(Br)cc2c1SCCC(=O)O, CCNC(=O)C[C@H]1CC[C@@H]2[C@H](COC[C@H](O)CN2C(=O)Nc2ccc(C(F)(F)F)cc2)O1, Cc1ccc(S(=O)(=O)N[C@@H]2CC[C@@H](CC(=O)N3CCN(c4ccccc4)CC3)O[C@@H]2CO)cc1, CN(C)CC(=O)N1[C@H](CO)[C@@H](c2ccccc2)C12CN(C(=O)C1CCCC1)C2, C[C@H]1CN([C@@H](C)CO)C(=O)c2ccccc2-c2ccccc2CO[C@@H]1CN(C)C(=O)Nc1ccccc1C(F)(F)F, COc1ccc(S(=O)(=O)Nc2ccc3c(c2)C(=O)N([C@H](C)CO)C[C@H](C)[C@H](CN(C)Cc2ccc(C(F)(F)F)cc2)OCCCC[C@H](C)O3)cc1, CO[C@@H](C(=O)N(C)C[C@H]1OCc2ccccc2-c2ccccc2C(=O)N([C@@H](C)CO)C[C@@H]1C)c1ccccc1, COc1ccc(S(=O)(=O)N(C)C[C@@H]2OCCCC[C@@H](C)Oc3ccc(NS(=O)(=O)c4ccc(C)cc4)cc3C(=O)N([C@@H](C)CO)C[C@@H]2C)cc1, COc1ccc(S(=O)(=O)N(C)C[C@@H]2OCCCC[C@H](C)Oc3ccc(NS(=O)(=O)c4cccs4)cc3C(=O)N([C@@H](C)CO)C[C@H]2C)cc1, C[C@H]1CN([C@@H](C)CO)C(=O)c2cccc(NS(=O)(=O)c3cn(C)cn3)c2O[C@H]1CN(C)Cc1ccc(Oc2ccccc2)cc1, C[C@@H]1CCCCO[C@@H](CN(C)C(=O)Nc2ccc(C(F)(F)F)cc2)[C@H](C)CN([C@H](C)CO)C(=O)c2cc(NS(=O)(=O)c3ccc(Cl)cc3)ccc2O1, C[C@@H]1CCCCO[C@H](CN(C)C(=O)Nc2ccc(C(F)(F)F)cc2)[C@@H](C)CN([C@H](C)CO)C(=O)c2cc(NS(=O)(=O)c3ccc(Cl)cc3)ccc2O1, C[C@H](CO)N1C[C@H](C)[C@@H](CN(C)Cc2ccc(C(F)(F)F)cc2)OCCCC[C@H](C)Oc2ccc(NS(=O)(=O)c3ccc(F)cc3)cc2C1=O, CCOC(=O)N(C)C[C@@H]1OCc2ccccc2-c2ccccc2C(=O)N([C@@H](C)CO)C[C@H]1C, C[C@@H]1CN([C@H](C)CO)C(=O)c2cccc(NC(=O)c3ccncc3)c2O[C@H]1CN(C)S(C)(=O)=O, C[C@H](CO)N1C[C@H](C)[C@H](CN(C)Cc2cccc(F)c2)Oc2ncc(C#C[C@@H](C)O)cc2C1=O, CC(C)CC#Cc1ccc2c(c1)O[C@@H](CN(C)Cc1ccccc1F)[C@H](C)CN([C@H](C)CO)S2(=O)=O, CC1C(=O)N2CCCc3cc(S(=O)(=O)N4CCCC4)cc1c32 (centres undefined), COc1ccc(C#Cc2ccc([C@H]3[C@H]4CN(C(=O)c5cccnc5)CC(=O)N4[C@H]3CO)cc2)cc1, CN(C)c1ccc2c(c1)[C@H]1C[C@H](CC(=O)NCc3ccc(Oc4ccccc4)cc3)O[C@H](CO)[C@H]1O2, C[C@H](O)C#Cc1ccc2c(c1)O[C@@H](CN(C)Cc1ccc(-c3ccccc3)cc1)[C@H](C)CN([C@H](C)CO)S2(=O)=O, C[C@H](CO)N1C[C@H](C)[C@@H](CN(C)Cc2ccccc2C(F)(F)F)OCc2ccccc2-c2ccccc2C1=O, Cc1ccc(-c2ccc(C3[C@@H]4CN(S(=O)(=O)c5cccc(C)c5)C[C@H]3N4)cc2)cc1 (some centres undefined), CO[C@H]1CN(C)C(=O)c2cc(NC(=O)NC3CCCCC3)ccc2OC[C@H](C)N(CCc2ccccc2)C[C@@H]1C, C/C=C/c1ccc2c(c1)O[C@H](CN(C)Cc1cccc(F)c1)[C@H](C)CN([C@@H](C)CO)S2(=O)=O, Cc1noc(C)c1S(=O)(=O)Nc1ccc2c(c1)C(=O)N([C@@H](C)CO)C[C@H](C)[C@@H](CN(C)Cc1ccc(C(F)(F)F)cc1)OCCCC[C@@H](C)O2, C[C@@H](O)C#Cc1ccc2c(c1)O[C@H](CN(C)Cc1ccc(-c3ccccc3)cc1)[C@@H](C)CN([C@@H](C)CO)S2(=O)=O, COc1ccc(S(=O)(=O)Nc2ccc3c(c2)C(=O)N([C@@H](C)CO)C[C@@H](C)[C@@H](CN(C)Cc2ccc(Oc4ccccc4)cc2)O3)cc1, C[C@@H]1CN([C@H](C)CO)C(=O)c2cc(C#CCN(C)C)cnc2O[C@@H]1CN(C)Cc1ccncc1, C[C@@H]1CN([C@@H](C)CO)S(=O)(=O)c2ccc(C3=CCCCC3)cc2O[C@@H]1CN(C)S(=O)(=O)c1ccc(F)cc1
